According to PubChem BioAssay (EPA / NIEHS):
Active and inactive are the calls of the source. Rule for the calls: active = hit-call score of the fitted dose curve at least 0.9, where 1 is the maximum; inactive = score below 0.9.

Columns and labels:
[1] = read-out: Vascular endothelial growth factor receptor 2 (Homo sapiens) (UniProt P35968); experiment: BSK_4H_VEGFRII: BioMAP Diversity Plus: 4H Assay for Vascular endothelial growth factor receptor 2 (VEGFR2) Biomarker Activity (AID 2283031); settings: primary human endothelial cells (HUVEC); actives raise or lower the signal;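 for AC50: cell-surface VEGFR2 protein level quantified by ELISA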
In short: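 Primary human umbilical vein endothelial cells (4H system), 24 h exposure; cell-surface VEGFR2 measured by ELISA. Bidirectional fitting versus DMSO; cytotoxicity checked in parallel by SRB total-protein staining.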

[2] = read-out: Human Leukocyte Antigen - DR isotype (HLADR), HLA-DRA (gene 3122); experiment: BSK_BE3C_HLADR: BioMAP Diversity Plus: BE3C Assay for Human Leukocyte Antigen - DR isotype (HLADR) Biomarker Activity (AID 2283032); settings: primary human bronchial epithelial cells; actives raise or lower the signal
In short: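 Signal came from an ELISA for HLA-DR in human bronchial epithelial primary cells harvested 24 h after treatment; gain- and loss-of-signal fitting used DMSO controls as reference.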

[3] = read-out: Vascular cell adhesion molecule 1 (VCAM1), VCAM1 (gene 7412); experiment: BSK_4H_VCAM1: BioMAP Diversity Plus: 4H Assay for Vascular cell adhesion molecule 1 (VCAM1) Biomarker Activity (AID 2283033); settings: primary human endothelial cells (HUVEC); actives raise or lower the signal
In short: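 Endpoint derived from bidirectional fitting against DMSO controls of VCAM-1 ELISA signal in umbilical vein endothelial cells sampled at 24 h following treatment.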

[4] = read-out: Interferon-gamma inducible Protein 10 (IP10), CXCL10 (gene 3627); experiment: BSK_BE3C_IP10: BioMAP Diversity Plus: BE3C Assay for Interferon-gamma inducible Protein 10 (IP10) Biomarker Activity (AID 2283034); settings: primary human bronchial epithelial cells; actives raise or lower the signal
In short: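 Using primary human bronchial epithelial cultures, the assay captures IP-10 by ELISA one day (24 h) after exposure. Parallel SRB staining of total protein flags overt cytotoxicity. Fits run bidirectionally relative to DMSO.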

[5] = read-out: Monokine induced gamma interferon (MIG), CXCL9 (gene 4283); experiment: BSK_BE3C_MIG: BioMAP Diversity Plus: BE3C Assay for Monokine induced gamma interferon (MIG) Biomarker Activity (AID 2283035); settings: primary human bronchial epithelial cells; actives raise or lower the signal
In short: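 ELISA read-out of MIG in human lung bronchial epithelial primary cultures, 24 h post-dosing. Bidirectional curve fit vs DMSO baseline.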

[6] = read-out: Plasminogen activator inhibitor-1 (PAI1), SERPINE1 (gene 5054); experiment: BSK_BE3C_PAI1: BioMAP Diversity Plus: BE3C Assay for Plasminogen activator inhibitor-1 (PAI1) Biomarker Activity (AID 2283037); settings: primary human bronchial epithelial cells; actives raise or lower the signal
In short: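 PAI-1 biomarker levels in treated human bronchial epithelial cells are determined by ELISA at 24 h. Both increases and decreases relative to DMSO are fitted.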

[7] = read-out: urokinase plasminogen activator (uPA), PLAU (gene 5328); experiment: BSK_BE3C_uPA: BioMAP Diversity Plus: BE3C Assay for urokinase plasminogen activator (uPA) Biomarker Activity (AID 2283038); settings: primary human bronchial epithelial cells; actives raise or lower the signal
In short: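 Primary human bronchial epithelial cells, uPA measured by ELISA 24 h after dosing. Bidirectional change relative to DMSO; cytotoxicity checked in parallel cultures by sulforhodamine B total-protein staining.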

[8] = read-out: Urokinase-type plasminogen activator receptor (uPAR), PLAUR (gene 5329); experiment: BSK_BE3C_uPAR: BioMAP Diversity Plus: BE3C Assay for Urokinase-type plasminogen activator receptor (uPAR) Biomarker Activity (AID 2283039); settings: primary human bronchial epithelial cells; actives raise or lower the signal
In short: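 A uPAR ELISA serves as the readout, taken 24 h after treating primary human bronchial epithelial cells. Responses in either direction are fitted against DMSO, which defines baseline activity.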

[9] = read-out: Interleukin-6 (IL6), IL6 (gene 3569); experiment: BSK_CASM3C_IL6: BioMAP Diversity Plus: CASM3C Assay for Interleukin-6 (IL6) Biomarker Activity for (AID 2283040); settings: primary human coronary artery smooth muscle cells; actives raise or lower the signal
[10] = read-out: Tissue plasminogen activator (tPA), PLAT (gene 5327); experiment: BSK_BE3C_tPA: BioMAP Diversity Plus: BE3C Assay for Tissue plasminogen activator (tPA) Biomarker Activity (AID 2283041); settings: primary human bronchial epithelial cells; actives raise or lower the signal
In short: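 Bidirectional curve fitting relative to DMSO defined activity, with tPA detected by ELISA in chemically treated human bronchial epithelial primary cells at 24 hours.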

[11] = read-out: Interleukin-8 (IL8), CXCL8 (gene 3576); experiment: BSK_CASM3C_IL8: BioMAP Diversity Plus: CASM3C Assay for Interleukin-8 (IL8) Biomarker Activity (AID 2283042); settings: primary human coronary artery smooth muscle cells; actives raise or lower the signal;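 note: IL-8 protein level quantified by ELISA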
[12] = read-out: Human Leukocyte Antigen - DR isotype (HLADR), HLA-DRA (gene 3122); experiment: BSK_CASM3C_HLADR: BioMAP Diversity Plus: CASM3C Assay for Human Leukocyte Antigen - DR isotype (HLADR) Biomarker Activity (AID 2283043); settings: primary human coronary artery smooth muscle cells; actives raise or lower the signal;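 note: cell-surface HLA-DR protein level quantified by ELISA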
[13] = read-out: Macrophage colony-stimulating factor (MCSF), CSF1 (gene 1435); experiment: BSK_CASM3C_MCSF: BioMAP Diversity Plus: CASM3C Assay for Macrophage colony-stimulating factor (MCSF) Biomarker Activity (AID 2283044); settings: primary human coronary artery smooth muscle cells; actives raise or lower the signal;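 note: M-CSF protein amount quantified by ELISA after 24 h exposure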
[14] = read-out: Low-density lipoprotein receptor (LDLR), LDLR (gene 3949); experiment: BSK_CASM3C_LDLR: BioMAP Diversity Plus: CASM3C Assay for Low-density lipoprotein receptor (LDLR) Biomarker Activity (AID 2283045); settings: primary human coronary artery smooth muscle cells; actives raise or lower the signal;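 note: LDLR protein level on the cell surface quantified by ELISA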
[15] = read-out: Monocyte Chemoattractant Protein-1 (MCP1), CCL2 (gene 6347); experiment: BSK_CASM3C_MCP1: BioMAP Diversity Plus: CASM3C Assay for Monocyte Chemoattractant Protein-1 (MCP1) Biomarker Activity (AID 2283046); settings: primary human coronary artery smooth muscle cells; actives raise or lower the signal;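 note: MCP-1 level quantified by ELISA 24 h after dosing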
[16] = BSK_CASM3C_Proliferation: Cell Proliferation Assessment in the BioMAP Diversity Plus: CASM3C Assay (AID 2283047); settings: primary human coronary artery smooth muscle cells;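 note: sulforhodamine B total protein stain as relative cell number at 560 nm; sub-confluent cells exposed 48 h before staining; fitted both ways against DMSO so gain or loss of cell number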
[17] = read-out: Monokine induced gamma interferon (MIG), CXCL9 (gene 4283); experiment: BSK_CASM3C_MIG: BioMAP Diversity Plus: CASM3C Assay for Monokine induced gamma interferon (MIG) Biomarker Activity (AID 2283048); settings: primary human coronary artery smooth muscle cells; actives raise or lower the signal;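 note: MIG protein level measured by ELISA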
[18] = read-out: serum amyloid A (SAA), SAA1 (gene 6288); experiment: BSK_CASM3C_SAA: BioMAP Diversity Plus: CASM3C Assay for serum amyloid A (SAA) Biomarker Activity (AID 2283049); settings: primary human coronary artery smooth muscle cells; actives raise or lower the signal;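 note: SAA protein level quantified by ELISA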
[19] = BSK_CASM3C_SRB: Viability Assessment in the BioMAP Diversity Plus: CASM3C Assay (AID 2283050); settings: primary human coronary artery smooth muscle cells;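 note: cells exposed to compound for 24 h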
[20] = read-out: Transforming growth factor beta 1 (TGFb1), TGFB1 (gene 7040); experiment: BSK_BE3C_TGFb1: BioMAP Diversity Plus: BE3C Assay for Transforming growth factor beta 1 (TGFb1) Biomarker Activity (AID 2283036); settings: primary human bronchial epithelial cells; actives raise or lower the signal
In short: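 In this human primary bronchial epithelial system, an ELISA quantified TGF-b1 one day after dosing. Endpoint changes in either direction were fitted relative to DMSO.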

Measured: AC50

CCCCOC(=O)c1ccccc1C(=O)OCc1ccccc1
not listed: [20]
inactive: all other assays above

CNC(=O)Oc1cccc2c1OC(C)(C)C2
inactive: all assays above

O=C(N[C@H](c1ccccc1)[C@@H]1CN2CCC1CC2)c1c(Cl)ccc(C(F)(F)F)c1Cl
active: [2] 39.7 µM | [4] 21.9 µM | [5] 49 µM | [20] 19.4 µM | [6] 29.7 µM | [7] 22.4 µM | [8] 34.5 µM | [10] 29.7 µM | [14] 25 µM | [16] 25.2 µM
inactive: all other assays above

COC(=O)Nc1nc2ccccc2[nH]1
active: [12] 5.43 µM | [16] 8.49 µM
inactive: all other assays above

Clc1ccc(C(c2ccc(Cl)cc2)C(Cl)Cl)cc1
inactive: [5] | [7] | [8] | [9] | [10] | [11] | [17] | [18] | [19]
active: [1] 26.1 µM | [2] 30.5 µM | [3] 25 µM | [4] 32.2 µM | [20] 34.6 µM | [6] 34.4 µM | [12] 25.2 µM | [13] 15.2 µM | [14] 5.11 µM | [15] 32.1 µM | [16] 32.1 µM

CN(C)c1ccc(C(=O)c2ccc(N(C)C)cc2)cc1
active: [16] 2 µM
inactive: all other assays above

Clc1ccccc1Cl
inactive: all assays above

CCCCCCCCn1sccc1=O
active: [2] 7.16 µM | [3] 9.24 µM | [4] 9.14 µM | [5] 13.6 µM | [6] 7.33 µM | [7] 9.51 µM | [8] 12.9 µM | [9] 28.3 µM | [10] 6.84 µM | [11] 14.3 µM | [12] 4.85 µM | [13] 10.8 µM | [14] 12.8 µM | [15] 15 µM | [16] 1.28 µM | [17] 9.51 µM | [18] 17.2 µM | [19] 14.7 µM
inactive: [1]
